# NPC1 promoter act: activates the NPC1 promoter. hit rate 2.4% among 320,000. Huh7 NPC1 promoter luciferase reporter, 24 h. AID 485313. Potency, µM (highest dose often 9.22 µM), for inactives: at the top dose activation, actives largely listed as activators; further: % of control where 0% means no effect; nearly all actives have a fitted effect of over 60% in size
#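 Cells: Huh7 expressing luciferase under the NPC1 promoter, 1500/well. Seeded 2 h, compound added, incubated 24 h at 37 °C. Luciferase reagent, 10 min ambient, then luminescence.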
# FLuc counter: inhibits or activates purified firefly luciferase, miR-21 counter-screen. P08659. purified FLuc, Km substrates, luminescence inhibition. Potency, µM (doses to about 57.5 µM), inactives show at the top dose activity change, negative = inhibition, usual class: inhibitors. hit rate 6.9% among 360,000. AID 588342;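 further: plate controls were vehicle for no effect and reference inhibitor for full effect; nearly all actives have a fitted effect of over 55% in size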
# Target sequence (P08659 whole entry, looked up): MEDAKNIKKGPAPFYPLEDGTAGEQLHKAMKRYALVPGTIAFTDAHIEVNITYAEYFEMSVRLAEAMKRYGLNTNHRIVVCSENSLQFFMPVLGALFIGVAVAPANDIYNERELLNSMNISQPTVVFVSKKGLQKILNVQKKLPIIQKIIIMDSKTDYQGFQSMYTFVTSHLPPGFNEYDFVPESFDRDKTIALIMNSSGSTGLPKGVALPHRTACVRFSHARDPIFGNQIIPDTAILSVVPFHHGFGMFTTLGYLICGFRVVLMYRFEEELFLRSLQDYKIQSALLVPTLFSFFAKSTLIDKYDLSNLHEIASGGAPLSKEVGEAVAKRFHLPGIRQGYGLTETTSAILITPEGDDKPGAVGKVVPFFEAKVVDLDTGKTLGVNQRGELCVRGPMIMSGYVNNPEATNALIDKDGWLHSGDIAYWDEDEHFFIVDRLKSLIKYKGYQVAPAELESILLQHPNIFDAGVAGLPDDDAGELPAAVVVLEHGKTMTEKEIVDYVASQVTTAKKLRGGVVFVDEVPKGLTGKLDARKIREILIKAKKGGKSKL
#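 Biochemical qHTS of compounds, final roughly 60 µM downward over six points, against 10 nM purified firefly luciferase using Km concentrations of substrates (10 uM D-luciferin, 10 uM ATP) in Tris acetate pH 7.5 buffer; luminescence output.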
# ELG1 genotox: genotoxicity induction in ELG1-luciferase HEK293T cells; HEK293T ELG1-luciferase reporter, luminescence, 16 h; Potency, µM (series often up to 46 µM), for the others: at the highest dose activity change, positive = activation, usual class: activators; hit rate 1.3% among 330,000; AID 504466; further: % of control where 0% means no effect; nearly all actives have a fitted effect of over 60% in size
#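 After overnight (16 hr) compound treatment at 37 °C, ELG1-luciferase HEK293T cells were lysed with ONE-Glo; luminescence quantified 30 min later at room temperature.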
# ELG1 repair inh: inhibitors of ELG1-dependent DNA repair in HEK293T cells | HEK293T ELG1-luciferase reporter, luminescence, 16 h; DNA damage induced by 5-fluorouridine | Potency, µM (top dose mostly 46.1 µM), for the others: at the highest dose activity change, negative = inhibition, most hits filed as inhibitors | hit rate 2.3% among 330,000 | AID 504467; further: on the % scale 0 is the no-effect control and ±100 the full control effect; nearly all actives have a fitted effect of over 55% in size
#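 Cells (2,000 per well) received 5-fluorouridine plus test compound or DMSO and were incubated 16 hr at 37 °C, 5% CO2. Luciferase activity was read by luminescence 30 min after ONE-Glo addition; signal suppression marked inhibition of damage-induced ELG1 function.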
# SMN2 splice enh: enhancers of SMN2 splice variant expression. AID 1458. Potency, µM (series often up to 46.1 µM), without a hit: top-dose activity change, positive = activation, hits mostly activators. hit rate 2.8% among 210,000. HEK293 SMN2-luciferase splicing reporter, luminescence, 30-36 h; further: % of control where 0% means no effect; nearly all actives have a fitted effect of over 55% in size
#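 HEK293 cells carry an SMN2 […]–luciferase reporter in which exon 7 inclusion puts luciferase in frame. Cells were plated 10-12 h before compound addition, then incubated 30-36 h at 37C. ONE-Glo luminescence was read; sodium butyrate at 4.5 mM final served as control.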
# Rab9 prom act: activates the Rab9 promoter | Potency, µM (top dose mostly 9.22 µM), for inactives: at the top dose activation, negative = inhibition, actives largely listed as activators | hit rate 2.8% among 320,000 | Huh7 Rab9 promoter-luciferase reporter, luminescence, 24 h | AID 485297; further: % of control where 0% means no effect; nearly all actives have a fitted effect of over 60% in size
#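 Huh7 cells stably carrying a Rab9 promoter-luciferase reporter, 1500 cells per well in OP-MEM I with 10% FBS, treated with compound 24 hours at 37C. Luciferase activity read by luminescence after 10 minutes with Amplite reagent.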
# An asterisk follows results filed as active; ? = inconclusive; . = no result shown; [ ] = remark or other dose. Compounds with a hit are over-represented: about 9.4% of the library has one in this group of screens. The call rests on the fitted dose curve; in most records, active means well fitted curve in the direction sought with a large enough effect; inconclusive means small, poorly fitted or top-dose-only effect, or another doubt; inactive means no such curve, though single readings can be large; an effect the other way counts as inactive or inconclusive. Potency means the concentration at half of the fitted maximal effect.
SMILES,NPC1 promoter act,FLuc counter,ELG1 genotox,ELG1 repair inh,SMN2 splice enh,Rab9 prom act
CCN(C(=O)Cn1ncc2c(=O)oc3ccc(C)cc3c21)c1cc(OC)ccc1OC,.,-3.1%,.,.,-8.8%,.
Nc1ncnc2nc(-c3ccc(N4CCOCC4)nc3)cc(-c3cccc(Br)c3)c12,-3.5%[46.1 µM],.,.,.,-47.0%,-8.3%[46.1 µM]
CC(C)CNc1nc2ncnc(N)c2[nH]1,.,.,.,.,0.6%[9.22 µM],.
Cc1cc(/C=C2/NC(=O)NC2=O)c(C)n1-c1ccncc1,0.7%,-12.4%,-8.2%,-6.6%,-3.7%,2.9%
Cc1ccc(-c2c3c(nc4sc(C(N)=O)c(N)c24)CCC3)cc1,-4.1%,16.9µM*,-0.3%,?,5.4%,?
O=c1[nH]c2cc3c(cc2cc1CN(Cc1cccs1)Cc1nnnn1Cc1ccco1)OCCO3,-1.0%,?,2.8%,?,-10.9%,12.7%
CCOc1ccc(N2CC(O)Cn3c2nc2c3c(=O)n(CCCc3ccccc3)c(=O)n2C)cc1 (stereo not given),-1.2%,1.3%,-10.6%,?,-17.1%,-2.3%
Cc1cc(C)cc(OCC(=O)O/N=C(\N)c2ccccn2)c1,-4.4%,?,?,?,4.8%,-8.1%
C/C(=N/NC(=O)c1cccs1)c1ccc(NC(=O)COc2ccc(Cl)cc2Cl)cc1,-8.0%,-8.6%,8.4%,?,2.6%,-12.4%
CC(C)NC(=O)c1sc(=S)n2c1[nH]c(=O)c1ccc(C(=O)NCCc3ccc(Cl)cc3)cc12,-2.5%,?,-4.6%,-10.6%,.,-3.4%
COc1ccc(OCc2cc(C(=O)O)c(C)o2)cc1,?,2.13µM*,1.0%,?,.,?
CCOc1ccccc1C(=O)Oc1c(S(=O)(=O)c2ccc(C)cc2)c(C)nn1-c1ccccc1,.,?,.,.,-1.4%,.
Cc1ccsc1C(=O)OCC(=O)c1ccc(OC(F)F)cc1,3.0%,1.07µM*,2.4%,?,.,?
COC(=O)c1ccc(C(NC(=O)c2ccco2)[C@]2(C)C[C@H]2C2CCCCC2)cc1 (stereo not given in full),.,.,.,.,-32.9%,.
COc1cccc(CNC(=O)c2c(O)nc3ccccn3c2=O)c1,.,-0.7%,.,.,-0.8%,.
O=C(Nc1ccc(Br)cc1)C1CCCN1S(=O)(=O)c1ccc(F)cc1 (stereo not given),.,-0.5%,.,.,-40.2%,.
Cc1cc(NC(=O)c2cc(-c3ccccn3)nc3ccccc23)no1,-2.9%,-0.6%,-8.0%,?,-2.2%,-13.0%
Clc1cc(Br)ccc1OCCN1CCOCC1,-2.8%,-13.4%,0.6%,20.4%,-1.4%,-3.9%
Clc1ccc2nc(-c3ccc(N4CCOCC4)cc3)c(Nc3ccccc3)n2c1,.,?,.,.,2.1%,.
CCCC(=O)N/C(N)=N/c1nc(C)c2cc(C)ccc2n1,-8.7%,16.9µM*,5.4%,?,.,22.8%
C/C(=C\C(=O)c1ccc(C)o1)Nc1ccc(C(=O)O)cc1C,1.3%,9.53µM*,11.2%,21.4%,29.8%,-4.5%
O=C(/C=C/c1ccco1)Nc1ccc(-c2nc3ccccc3[nH]2)cc1,-22.9%,0.3%,17.3%,?,3.55µM*,-37.7%
COC(=O)c1sc(-c2ccc(Cl)cc2)cc1N,2.24µM*,6.75µM*,?,?,.,2.51µM*
COc1ccc(N2CCn3c2nc2c3c(=O)n(CCCc3ccccc3)c(=O)n2C)c(OC)c1,-27.4%,0.1%,-12.3%,20.6µM*,-59.7%,-19.5%
CN1c2ccccc2C(=O)/C(=C\Nc2ccc(F)cc2)S1(=O)=O,-5.9%,12µM*,-2.0%,-9.1%,.,-0.9%
SMILES,NPC1 promoter act,FLuc counter,ELG1 genotox,ELG1 repair inh,SMN2 splice enh,Rab9 prom act
C[C@H](NS(=O)(=O)c1ccc(Cl)cc1)C(=O)OCC(=O)NC(=O)Nc1ccc2c(c1)OCCO2,19.4%,16.9µM*,?,?,?,21.5%
O=C1C(Nc2cccc(O)c2)=C(N2CCCCC2)C(=O)c2ccccc21,-24.1%,?,-15.1%,13µM*,-30.2%,-35.8%
COC(=O)Cn1ncc2c3ccccc3n(Cc3ccccc3)c2c1=O,-0.8%,-0.9%,-7.4%,3.9%,6.4%,-3.9%
N#C/C(=C/c1ccc(N2CCCC2)c([N+](=O)[O-])c1)c1nc2ccccc2[nH]1,?,6.01µM*,3.4%,?,7.7%,?
COC(=O)COc1ccc2c(c1)O/C(=C\c1cccc([N+](=O)[O-])c1)C2=O,-2.9%,-7.5%,1.7%,4.3%,.,7.1%
Cc1ccsc1C(=O)OCC(=O)c1ccc[nH]1,?,13.5µM*,?,?,.,2.82µM*
Cc1ccc(-n2ncc3c(NCCCN(C)C)ncnc32)cc1Cl,.,13.5µM*,.,.,.,.
Cc1ccc2c(CN3CCCCC3)cc(=O)oc2c1C,4.9%,?,?,?,.,2.1%
Clc1ccc(CSc2ccc(-c3ccco3)nn2)cc1,?,?,15.0%,?,?,?
C(=N\Nc1nc2ccccc2s1)/c1ccc2c(c1)OCO2,3.98µM*,0.757µM*,?,?,1µM*,1.26µM*
CC(=O)c1c(C(C)=O)c(C)n(NC(=O)c2ccncc2)c1C,-0.7%,5.1%,2.7%,13.0%,25.1µM*,-2.2%
COC1=C(Nc2ccccc2)C(=O)c2ccccc2C1=O,1.4%,?,-1.1%,0.6%,-64.2%,-0.3%
Cc1ccc(/C=C2/C(=O)ON=C2c2ccccc2)o1,17.8%,?,8.8%,?,.,-3.0%
CCN(C(=O)C1CCN(S(=O)(=O)c2ccc3c(c2)CCCN3C(=O)C2CCC2)CC1)c1cccc(C)c1,.,-8.0%,.,.,.,.
CC1=C(C(=O)NCc2cccc(Cl)c2)C2(CCCCCC2)OC1=O,.,-3.4%,.,.,.,.
COc1ccc(/C=N/Nc2ncnc(Cl)c2N)cc1OC,2.3%,21.3µM*,10.3%,?,23.1%,1.9%
COc1ccc(CNC(=O)c2cc(-c3ccco3)on2)cc1,0.5%,-8.6%,3.3%,3.6%,7.4%,8.4%
N#C/C(=C\c1ccc(-c2ccc(C(=O)O)cc2)o1)c1nc2ccccc2[nH]1,3.98µM*,9.53µM*,17.7%,?,?,2.51µM*
Fc1ccccc1-c1cc2ccccc2cn1,?,4.78µM*,?,?,.,-0.9%
CC(C)c1ccc(-n2cccc2/C=C2/C(=N)N3C=CSC3=NC2=O)cc1,0.8%,-4.0%,-14.1%,16.4µM*,-24.0%,-2.3%
Cc1cc(O)c(C(=O)c2cnc3c(c2)COc2ccccc2-3)cc1Cl,.,-10.4%,.,.,2.0%,.
